Measured values taken from PubChem BioAssay.
Active and inactive are the calls of the source. How the calls were made is not given here.

Experiment: Brca1-Bard1 BiLC signal decrease – luminescence, single concentration, counter-screen for Mdm2/MdmX interaction inhibitor project, confirmation (AID 504668)
Settings: Brca1/Bard1 bimolecular luciferase complementation counterscreen, at 8 µM, hits give high values

| Structure (SMILES) | inhibition |
| --- | --- |
| CCn1c(SCc2c(Cl)cccc2Cl)nc2nc3c(cc2c1=O)CCCC3 | 35.8% (active) |
| C=C1C(=O)C=C[C@]2(C)C[C@@H]3OC(=O)[C@](C)(O)[C@H]3C[C@@H]12 | 25.4% (active) |
| CC(C)Cc1nc(Nc2ccc(S(=O)(=O)N3CCCC3)cc2)c2nnn(Cc3ccccc3)c2n1 | 24.1% (active) |
| Nc1cccc2nc3ccccc3cc12 | 32.2% (active) |
| CC1=[N+](C)c2ccc3ccccc3c2C1(C)C | 28.2% (active) |
| O=C(CCS(=O)(=O)c1ccc(F)cc1)Nc1nc(-c2ccncc2)cs1 | 34.2% (active) |
| CC(C)(C)C(=O)N1CCN(c2ccc(NC(=O)c3ccc([N+](=O)[O-])o3)cc2)CC1 | 30.5% (active) |
| Oc1c(CN2CCN(c3ccccn3)CC2)cc(Cl)c2cccnc12 | 28% (active) |
| C=CCN=C1NN=C(c2cc(C)n(CCOC)c2C)CS1 | 31% (active) |
| O=C(CCS(=O)(=O)c1ccc(Cl)cc1)Nc1nc(-c2ccncc2)cs1 | 25.6% (active) |
| COc1ccc([C@@H]2[C@@H]3C(=O)N(C(C)(C)C)C(=O)[C@@H]3[C@]3(Cc4ccccc4)C(=O)N(c4ccc(Br)cc4)C(=O)N23)cc1 | 35.6% (active) |
| CCOC(=O)c1c(-c2ccccc2)oc2ccc(OCC(O)CNCCN(C)C)cc12 (stereo not given) | 35.1% (active) |
| CC(C)(C)c1cc(NCCCn2ccnc2)n2ncc(-c3ccc(Cl)cc3)c2n1 | 34.9% (active) |
| Oc1ccc(/C=N/Nc2nc(-c3ccccc3F)nc3ccccc23)c(O)c1 | 31% (active) |
| COc1cccc(Nc2nc(NCCO)c3ccccc3n2)c1 | 27.7% (active) |
